# SMN2 splice up = enhancers of SMN2 splice variant expression; Potency, µM (highest dose often 46.1 µM), for the others: at the highest dose activity change, positive = activation, actives largely listed as activators; HEK293 SMN2-luciferase splicing reporter, luminescence, 30-36 h; 210,000 compounds, 2.8% hits; note: % of control where 0% means no effect; nearly all actives have a fitted effect of over 55% in size
#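 qHTS luciferase splicing reporter: luminescence rises when SMN2 exon 7 is included in transfected HEK293 cells. Compound exposure lasted 30-36 h at 37C, with 4.5 mM final sodium butyrate as control, followed by a ONE-Glo read.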
# NPC1 prom act = NPC1 promoter activation; Potency, µM (titrated, usually from 9.22 µM), for the others: top-dose activation, actives largely listed as activators; Huh7 NPC1 promoter luciferase reporter, 24 h; 320,000 compounds, 2.4% hits; note: % of control where 0% means no effect; nearly all actives have a fitted effect of over 60% in size
#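 Stably transfected Huh7 (NPC1 promoter→luciferase), 1500 cells/well in Opti-MEM + 10% FBS, 2 h settle, then compound 24 h at 37 °C. Luminescence after 10 min with Amplite reagent.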
# ELG1 genotox = induces genotoxicity in HEK293T cells with luciferase-tagged ELG1. 330,000 compounds, 1.3% hits. Potency, µM (series often up to 46 µM), for inactives: top-dose activity change, positive = activation, hits mostly activators. HEK293T ELG1-luciferase reporter, luminescence, 16 h. AID 504466; note: % of control where 0% means no effect; nearly all actives have a fitted effect of over 60% in size
#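 Reporter readout depends on ELG1 protein level, which increases with genetic stress. After 16 hr compound exposure at 37 °C, luciferase activity was quantified using ONE-Glo.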
# Luc counter = Kinase-Glo luciferase inhibition (counter-screen). Q27757. Kinase-Glo luciferase, ATP luminescence, 8 min. Potency, µM (titrated, usually from 38.3 µM), inactives show at the highest dose activity change, negative = inhibition, hits mostly inhibitors. 200,000 compounds, 0.28% hits. AID 1379; note: % is set by controls: 0 for no effect and ±100 for the full control effect; nearly all actives have a fitted effect of over 60% in size
#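 Luminescence was the read-out, taken after 8-minute incubation at ambient temperature. Luciferase turned over luciferin with 10 uM ATP in imidazole pH 7.2 buffer containing KCl, MgCl2, Tween 20 and BSA.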
# FLuc modulator = inhibits or activates purified firefly luciferase, miR-21 counter-screen; purified FLuc, Km substrates, luminescence inhibition; 360,000 compounds, 6.9% hits; Potency, µM (titrated, usually from 57.5 µM), without a hit: at the highest dose activity change, negative = inhibition, most hits filed as inhibitors;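 note: plate controls were vehicle for no effect and reference inhibitor for full effect; nearly all actives have a fitted effect of over 55% in size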
# Target sequence (P08659 whole entry, looked up): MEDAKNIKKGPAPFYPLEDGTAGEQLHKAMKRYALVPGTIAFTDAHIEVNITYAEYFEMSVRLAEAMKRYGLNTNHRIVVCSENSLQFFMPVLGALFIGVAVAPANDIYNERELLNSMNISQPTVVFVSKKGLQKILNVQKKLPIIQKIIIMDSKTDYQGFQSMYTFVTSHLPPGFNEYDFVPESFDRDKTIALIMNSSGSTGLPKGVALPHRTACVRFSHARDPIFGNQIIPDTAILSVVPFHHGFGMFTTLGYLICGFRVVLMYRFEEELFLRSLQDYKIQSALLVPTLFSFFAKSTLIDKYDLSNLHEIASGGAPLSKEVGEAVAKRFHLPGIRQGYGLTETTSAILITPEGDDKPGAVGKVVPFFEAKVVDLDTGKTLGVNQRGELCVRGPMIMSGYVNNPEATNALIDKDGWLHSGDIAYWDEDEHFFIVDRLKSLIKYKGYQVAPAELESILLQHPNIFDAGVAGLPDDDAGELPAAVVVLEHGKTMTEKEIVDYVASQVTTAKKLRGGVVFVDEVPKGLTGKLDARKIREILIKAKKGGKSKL
#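 Biochemical qHTS of compounds, final roughly 60 µM downward over six points, against 10 nM purified firefly luciferase using Km concentrations of substrates (10 uM D-luciferin, 10 uM ATP) in Tris acetate pH 7.5 buffer; luminescence output.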
# Rab9 prom act = activates the Rab9 promoter; Huh7 Rab9 promoter-luciferase reporter, luminescence, 24 h; Potency, µM (titrated, usually from 9.22 µM), without a hit: top-dose activation, negative = inhibition, hits mostly activators; 320,000 compounds, 2.8% hits; AID 485297; note: % of control where 0% means no effect; nearly all actives have a fitted effect of over 60% in size
#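 Luminescence from Amplite-detected luciferase (10 minutes, ambient) reports Rab9 promoter activation. Before that, stable Rab9-luciferase Huh7 cells (1500/well, reduced-serum OP-MEM I plus 10% FBS) were exposed to compound for 24 hours at 37C.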
# Active calls of the source: *; u = inconclusive; x = no result shown; [ ] = remark or other dose. Shown are actives, neighbours in structure and some others; about 7.5% of the full set was active somewhere. Calls come from the whole dose curve; as a rule, active = well fitted curve in the direction sought with a large enough effect; inconclusive = small, poorly fitted or top-dose-only effect, or another doubt; inactive = no such curve, though single readings can be large; an effect the other way counts as inactive or inconclusive. Potency is the fitted concentration of half-maximal effect.
SMILES,SMN2 splice up,NPC1 prom act,ELG1 genotox,Luc counter,FLuc modulator,Rab9 prom act
COc1ccccc1C(=O)COC(=O)c1cc(=O)[nH]c2ccccc12,x,-1.6%,u,x,-8.0%,-1.4%
COc1ccc(-c2nn(-c3ccccc3)cc2C(=O)O)cc1OC,3.3%,3.5%,7.0%,10.2%,15.1µM*,8.2%
COc1ccc(C#Cc2ccc3c(c2)c(=O)c2ccccc2n3C)cc1,x,16.1%,-3.1%,x,12µM*,14.8%
CCc1ccc2nc(N3CCC(C(=O)NCCC(C)C)CC3)sc2c1,-7.0%,x,x,x,1.9µM*,x
Cc1ccc(/C=C/C(=O)Nc2ccncc2)o1,2.0%,3.8%,3.3%,-2.9%,16.9µM*,1.7%
Cc1nc2c3ccccc3nc(NNC(=O)CCC(=O)N3CCN(c4cc(Cl)ccc4C)CC3)n2n1,0.5%,x,x,x,-17.4%,x
CC1CN(C(=O)c2ccncc2)CC(C)O1 (stereo not given),2.4%,u,-3.9%,0.4%,1.9%,-5.2%
O=C(O)c1cccc(NC(=S)N/N=C/c2cccc(O)c2)c1,4.7%,13.8%,-0.8%,-2.7%,2.13µM*,17.9%
O=c1oc2ccc3ccccc3c2cc1-c1nnc(Nc2cc(C(F)(F)F)ccc2Cl)s1,x,x,x,x,0.1%,x
CCN1CCc2c(sc(NC(=O)c3cc4ccccc4cc3OC)c2C(N)=O)C1,x,-4.7%,10.1%,x,9.53µM*,3.6%
Cc1ccc(C(=O)OCc2nc3ccccc3s2)o1,x,0.6%,u,x,15.1µM*,u
CCN(CC(=O)NCc1ccc(Cl)cc1)C(=O)/C=C/c1ccccc1,x,-2.3%,-0.9%,x,-5.6%,3.7%
COc1ccc(N=Nc2nc3cc(Br)c(Br)cc3n2C)c(OC)c1,17.5%,0.2%,-18.8%,-19.7%,5.36µM*,-0.2%
C[C@@H]1O[C@H](O[C@@H]2[C@H](C)O[C@H](O[C@@H]3[C@H](C)O[C@H](O[C@H]4CC[C@]5(C)[C@@H](CC[C@@H]6[C@H]5C[C@@H](O)[C@]5(C)[C@@H](C7=CC(=O)OC7)CC[C@]65O)C4)C[C@@H]3O)C[C@@H]2O)C[C@H](O)[C@@H]1O,-81.8%[20.6 µM],x,x,-1.1%[17.1 µM],x,x
CC(C)CCNC(=O)C1CCN(c2nc3ccccc3o2)CC1,-30.6%,0.9%,-6.7%,-2.4%,-2.3%,-1.4%
C=Cc1c(C)c2cc3nc(cc4[nH]c(cc5nc(cc1[nH]2)C(C)=C5CCC(=O)O)c(CCC(=O)OC)c4C)[C@@]1(C)C3=CC=C(C(=O)OC)[C@H]1C(=O)OC (tested in a mixture with another compound),-1.6%[20.6 µM],x,x,-12.0%[17.1 µM],x,x
COc1ccc(CCNC(=O)c2ccc(Cn3c(=O)c4ccccc4n(CC(=O)C(C)(C)C)c3=O)cc2)cc1OC,3.2%,x,x,x,3.0%,x
Cc1cc(C)cc(-n2ccnc2SCC(=O)Nc2ccc(C)cc2C)c1,x,x,x,x,-18.2%,x
CSc1cccc(NC(=O)c2ccc(NC3=NC4CS(=O)(=O)CC4S3)cc2)c1 (stereo not given),x,2.4%,7.6%,x,-3.6%,3.2%
CS(=O)(=O)Nc1ccccc1C(=O)NC1CC2CCC1C2 (stereo not given),11.8%,-1.5%,-1.3%,-0.5%,-0.1%,-5.0%
Oc1ccccc1-c1cc(-c2ccccc2)no1,3.16µM*,5.62µM*,u,-20.8%,0.849µM*,u
CSc1ncccc1C(=O)OCc1ccccc1F,27.7%,u,16.5%,-10.4%,15.1µM*,27.8%
Nc1ccc(-c2nc3cc(N)ccc3o2)cc1,x,0.398µM*,5.17µM*,x,2.69µM*,0.631µM*
Cc1nc(CC(=O)Nc2ccc(C(N)=O)cc2)cs1,-26.0%,x,x,x,0.9%,x
Clc1ccccc1Nc1nc(-c2cccnc2)cs1,2.82µM*,3.16µM*,u,-21.6%,1.69µM*,0.708µM*
SMILES,SMN2 splice up,NPC1 prom act,ELG1 genotox,Luc counter,FLuc modulator,Rab9 prom act
CCCCCc1ccc(-c2ccc(=O)[nH]n2)cc1,-9.0%,9.2%,18.5%,13.8%,19µM*,2.9%
CCN(CC)S(=O)(=O)c1nnc(NC(=O)c2ccc(Br)cc2)s1,x,x,x,x,-7.1%,x
CSc1nc2cc3c(cc2n1C(=O)c1ccc(C)cc1)OCCO3,7.1%,3.3%,8.2%,-0.6%,u,15.6%
Cc1cccc(C)c1NC(=O)C(=O)NCC(c1ccc2c(c1)OCO2)N1CCN(C)CC1 (stereo not given),x,x,x,x,0.4%,x
CC1=CN2C(=N)/C(=C/c3ccc(Sc4ccc(Cl)cc4)o3)C(=O)N=C2S1,-35.6%,-2.4%,-1.2%,3.0%,-0.8%,0.9%
c1ccc(CCc2nc(-c3ccccn3)no2)cc1,11.2µM*,3.16µM*,u,2.0%,13.5µM*,2.24µM*
